Here are results for 11 compounds from ChEMBL document CHEMBL3988442, “University of Dundee, Small-Polar-MMV Screening Library” (2021).

For some of these results: Entries with a potency or affinity are not part of this list.

Common to all, as to set-up: scale not given: direction of the effect not stated beside the values
The target of test [1] is Protein translocase subunit SecA (Escherichia coli (strain K12)) (UniProt P10408). The test is described as follows: Assay to Identify E. coli SecA ATPase Inhibitors. The format is functional. The following applies: 30 µM.
Protein translocase subunit SecA (Escherichia coli (strain K12)), sequence (P10408 whole entry): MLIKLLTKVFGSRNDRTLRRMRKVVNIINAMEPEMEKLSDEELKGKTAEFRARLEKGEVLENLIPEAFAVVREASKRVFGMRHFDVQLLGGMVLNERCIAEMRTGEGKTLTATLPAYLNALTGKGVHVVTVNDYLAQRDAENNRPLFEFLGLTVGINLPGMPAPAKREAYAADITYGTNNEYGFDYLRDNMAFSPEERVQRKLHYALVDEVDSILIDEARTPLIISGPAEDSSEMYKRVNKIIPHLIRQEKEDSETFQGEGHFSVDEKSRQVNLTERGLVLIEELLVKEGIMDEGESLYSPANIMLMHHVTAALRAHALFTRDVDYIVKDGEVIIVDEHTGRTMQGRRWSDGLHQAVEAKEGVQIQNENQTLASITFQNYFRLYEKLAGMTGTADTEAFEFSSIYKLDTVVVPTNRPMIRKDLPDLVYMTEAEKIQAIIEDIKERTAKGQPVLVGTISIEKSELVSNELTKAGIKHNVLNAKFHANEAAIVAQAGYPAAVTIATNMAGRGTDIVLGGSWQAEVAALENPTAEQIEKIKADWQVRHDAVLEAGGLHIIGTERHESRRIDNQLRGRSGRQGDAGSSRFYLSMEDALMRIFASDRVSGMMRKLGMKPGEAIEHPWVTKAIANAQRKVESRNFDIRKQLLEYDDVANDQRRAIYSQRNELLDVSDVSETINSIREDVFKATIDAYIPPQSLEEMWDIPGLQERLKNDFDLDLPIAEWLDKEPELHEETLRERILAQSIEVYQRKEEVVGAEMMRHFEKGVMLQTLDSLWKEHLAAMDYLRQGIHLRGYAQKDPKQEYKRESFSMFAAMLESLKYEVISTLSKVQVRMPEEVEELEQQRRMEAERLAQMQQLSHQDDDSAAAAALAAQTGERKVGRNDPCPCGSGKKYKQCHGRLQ
For test [2], the target named is T1, Ubiquitin-activating enzyme e1, putative (Leishmania donovani (strain BPK282A1)) (UniProt E9BSI1).
T1 sequence (whole entry): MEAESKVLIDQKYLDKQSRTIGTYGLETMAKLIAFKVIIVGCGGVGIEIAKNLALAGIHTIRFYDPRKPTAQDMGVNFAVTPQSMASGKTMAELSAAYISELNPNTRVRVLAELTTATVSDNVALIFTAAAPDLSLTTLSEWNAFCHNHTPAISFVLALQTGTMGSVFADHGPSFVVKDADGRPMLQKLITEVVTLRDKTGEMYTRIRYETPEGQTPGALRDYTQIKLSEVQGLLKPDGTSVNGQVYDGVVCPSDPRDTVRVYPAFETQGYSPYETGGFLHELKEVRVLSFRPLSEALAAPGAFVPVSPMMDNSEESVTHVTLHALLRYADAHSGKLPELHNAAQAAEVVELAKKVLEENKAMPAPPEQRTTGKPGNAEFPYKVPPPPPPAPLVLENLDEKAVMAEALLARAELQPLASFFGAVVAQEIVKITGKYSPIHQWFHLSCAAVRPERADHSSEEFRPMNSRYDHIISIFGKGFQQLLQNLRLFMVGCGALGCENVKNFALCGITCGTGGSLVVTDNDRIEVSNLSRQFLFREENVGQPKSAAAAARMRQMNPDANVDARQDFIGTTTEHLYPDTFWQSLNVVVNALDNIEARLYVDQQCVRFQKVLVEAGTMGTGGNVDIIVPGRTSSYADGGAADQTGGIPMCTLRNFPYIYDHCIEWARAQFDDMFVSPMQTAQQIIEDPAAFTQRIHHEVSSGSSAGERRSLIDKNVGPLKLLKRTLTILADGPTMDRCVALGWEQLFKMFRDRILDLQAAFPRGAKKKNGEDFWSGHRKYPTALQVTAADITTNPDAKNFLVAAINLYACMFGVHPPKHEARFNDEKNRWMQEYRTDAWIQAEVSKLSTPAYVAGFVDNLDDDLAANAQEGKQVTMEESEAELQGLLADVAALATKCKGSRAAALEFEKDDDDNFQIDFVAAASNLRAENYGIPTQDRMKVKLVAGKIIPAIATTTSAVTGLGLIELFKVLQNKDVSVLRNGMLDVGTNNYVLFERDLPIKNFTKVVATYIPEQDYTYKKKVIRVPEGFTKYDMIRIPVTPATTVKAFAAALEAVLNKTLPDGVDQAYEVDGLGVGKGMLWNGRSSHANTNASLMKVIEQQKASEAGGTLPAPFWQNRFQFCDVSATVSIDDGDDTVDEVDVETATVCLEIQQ
The test is described as follows: Leishmania donovani Ubiquitin Activating Enzyme (LdE1). Conditions: 30 µM. It is filed as functional.

In test [3] the target is AMP-activated protein kinase, AMPK (Homo sapiens) (UniProt P54646+O43741+P54619+Q9UGJ0+Q9Y478+Q13131+Q9UGI9). As to the kind of experiment: AMP-dependent Kinase enzyme assay. An in vitro enzyme assay that detects ADP turnover that is directly proportional to AMPK activity. This uses naive AMPK that is activated during the assay with MK-8722. The format is functional. The following applies: 30 µM.

In test [4] the target is Sialic acid-binding Ig-like lectin 9 (Homo sapiens) (UniProt Q9Y336). The test is described as follows: Hs-Siglec9 ALPHAscreen SOP 20170721. The following applies: 10 µM.
Sialic acid-binding Ig-like lectin 9 (Homo sapiens), sequence (Q9Y336 whole entry): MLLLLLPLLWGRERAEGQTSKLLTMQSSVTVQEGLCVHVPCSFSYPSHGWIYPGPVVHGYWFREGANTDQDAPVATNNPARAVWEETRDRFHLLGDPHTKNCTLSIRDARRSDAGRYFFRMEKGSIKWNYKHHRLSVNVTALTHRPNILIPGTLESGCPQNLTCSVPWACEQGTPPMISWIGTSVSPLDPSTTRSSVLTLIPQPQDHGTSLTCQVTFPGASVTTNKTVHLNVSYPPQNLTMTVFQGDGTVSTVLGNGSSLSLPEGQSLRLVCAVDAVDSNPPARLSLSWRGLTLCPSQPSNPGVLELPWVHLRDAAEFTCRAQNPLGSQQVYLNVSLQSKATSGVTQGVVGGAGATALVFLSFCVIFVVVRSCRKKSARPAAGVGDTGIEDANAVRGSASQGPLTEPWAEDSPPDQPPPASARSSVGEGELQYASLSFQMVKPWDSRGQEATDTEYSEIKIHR
The test system of another test is Trypanosoma cruzi. The test is described as follows: Trypanosoma cruzi phosphomannomutase and mannose-1-phosphate guanylyltransferase assay. The format is functional. Conditions: 10 µM.
Test [5] concerns the target T2, Arginase-2, mitochondrial (Homo sapiens) (UniProt P78540).
T2 sequence (whole entry): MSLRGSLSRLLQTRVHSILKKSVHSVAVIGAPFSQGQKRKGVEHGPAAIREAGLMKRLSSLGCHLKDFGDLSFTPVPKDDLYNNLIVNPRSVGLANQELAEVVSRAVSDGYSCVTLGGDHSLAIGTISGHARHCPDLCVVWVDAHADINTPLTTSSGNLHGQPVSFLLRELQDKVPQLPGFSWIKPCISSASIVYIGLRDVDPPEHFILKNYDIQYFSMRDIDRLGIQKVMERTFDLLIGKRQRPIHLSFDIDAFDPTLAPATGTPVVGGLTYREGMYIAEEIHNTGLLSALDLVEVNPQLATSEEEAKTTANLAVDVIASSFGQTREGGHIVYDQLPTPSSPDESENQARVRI
The test is described as follows: in vitro enzyme assay to detect the production of urea directly proportional to the activity of Arginase II. Further: in the data most compounds retested in dose-response had high values. The format is functional. The following applies: 33.3 µM.

The target of test [6] is T3, Proteasome subunit beta (Trypanosoma cruzi) (UniProt O96673).
T3 sequence (whole entry): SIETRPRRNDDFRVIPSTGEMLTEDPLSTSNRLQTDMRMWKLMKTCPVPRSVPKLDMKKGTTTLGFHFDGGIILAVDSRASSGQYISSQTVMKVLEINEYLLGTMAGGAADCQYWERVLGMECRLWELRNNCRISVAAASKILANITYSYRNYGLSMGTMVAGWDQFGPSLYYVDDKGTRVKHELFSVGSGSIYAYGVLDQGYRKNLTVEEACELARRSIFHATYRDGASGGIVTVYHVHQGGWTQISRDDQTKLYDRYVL
As to the kind of experiment: Trypanosoma cruzi proteasome chymotrypsin-like activity (TcProtChymo) assay. Further: in the data most compounds retested in dose-response had high values. The format is functional. The following applies: 9.37 µM.

The species named for another test is Homo sapiens. As to the kind of experiment: To identify inhibition of the IFN signalling (Jak-Stat) pathway via expression of an eGFP reporter gene under the control of an IFN-stimulated response element (ISRE) containing MxA promoter. It is filed as functional. The following applies: 30 µM. (In general: In a reporter assay the amount or activity of a reporter protein is the signal.)

The target of test [7] is T4, Tyrosyl-tRNA synthetase, putative (Trypanosoma cruzi (strain CL Brener)) (UniProt Q4DSP6).
T4 sequence (whole entry): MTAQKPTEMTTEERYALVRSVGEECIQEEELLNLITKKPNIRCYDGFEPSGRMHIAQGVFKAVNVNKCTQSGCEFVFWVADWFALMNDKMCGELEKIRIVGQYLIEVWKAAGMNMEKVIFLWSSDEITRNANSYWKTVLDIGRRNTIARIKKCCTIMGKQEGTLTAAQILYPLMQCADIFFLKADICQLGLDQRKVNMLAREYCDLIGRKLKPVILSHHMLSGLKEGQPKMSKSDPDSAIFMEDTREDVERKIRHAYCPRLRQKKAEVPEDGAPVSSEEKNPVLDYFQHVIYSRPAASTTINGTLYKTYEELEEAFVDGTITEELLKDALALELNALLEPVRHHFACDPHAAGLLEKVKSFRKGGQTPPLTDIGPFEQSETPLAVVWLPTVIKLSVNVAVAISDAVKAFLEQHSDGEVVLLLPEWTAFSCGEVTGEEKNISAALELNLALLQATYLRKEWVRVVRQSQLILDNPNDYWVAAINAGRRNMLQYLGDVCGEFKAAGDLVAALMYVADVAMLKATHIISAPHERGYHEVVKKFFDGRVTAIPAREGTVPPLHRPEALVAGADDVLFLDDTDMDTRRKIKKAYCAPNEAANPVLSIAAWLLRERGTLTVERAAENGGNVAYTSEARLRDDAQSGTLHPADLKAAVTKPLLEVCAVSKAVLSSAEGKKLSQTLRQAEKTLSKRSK
As to the kind of experiment: Trypanosoma cruzi tyrosyl tRNA synthetase (TcYRS) _High Tyrosine SOP. Further: in the data most compounds retested in dose-response had high values. The format is functional. The following applies: 30 µM.

In test [8] the target is T4, Tyrosyl-tRNA synthetase, putative (Trypanosoma cruzi (strain CL Brener)). The test is described as follows: Trypanosoma cruzi tyrosyl tRNA synthetase (TcYRS) SOP. It is filed as functional. Conditions: 30 µM.
Test [9] deals with Chromo domain-containing protein 1 (Saccharomyces cerevisiae (strain ATCC 204508 / S288c) (Baker's yeast)) (UniProt P32657). The test is described as follows: ScCHD-1 Enzyme Inhibition Assay. Further: in the data most compounds retested in dose-response had high values. It is filed as functional. The following applies: 30 µM.
Chromo domain-containing protein 1 (Saccharomyces cerevisiae (strain ATCC 204508 / S288c) (Baker's yeast)), sequence (P32657 whole entry, the tested form may be a part): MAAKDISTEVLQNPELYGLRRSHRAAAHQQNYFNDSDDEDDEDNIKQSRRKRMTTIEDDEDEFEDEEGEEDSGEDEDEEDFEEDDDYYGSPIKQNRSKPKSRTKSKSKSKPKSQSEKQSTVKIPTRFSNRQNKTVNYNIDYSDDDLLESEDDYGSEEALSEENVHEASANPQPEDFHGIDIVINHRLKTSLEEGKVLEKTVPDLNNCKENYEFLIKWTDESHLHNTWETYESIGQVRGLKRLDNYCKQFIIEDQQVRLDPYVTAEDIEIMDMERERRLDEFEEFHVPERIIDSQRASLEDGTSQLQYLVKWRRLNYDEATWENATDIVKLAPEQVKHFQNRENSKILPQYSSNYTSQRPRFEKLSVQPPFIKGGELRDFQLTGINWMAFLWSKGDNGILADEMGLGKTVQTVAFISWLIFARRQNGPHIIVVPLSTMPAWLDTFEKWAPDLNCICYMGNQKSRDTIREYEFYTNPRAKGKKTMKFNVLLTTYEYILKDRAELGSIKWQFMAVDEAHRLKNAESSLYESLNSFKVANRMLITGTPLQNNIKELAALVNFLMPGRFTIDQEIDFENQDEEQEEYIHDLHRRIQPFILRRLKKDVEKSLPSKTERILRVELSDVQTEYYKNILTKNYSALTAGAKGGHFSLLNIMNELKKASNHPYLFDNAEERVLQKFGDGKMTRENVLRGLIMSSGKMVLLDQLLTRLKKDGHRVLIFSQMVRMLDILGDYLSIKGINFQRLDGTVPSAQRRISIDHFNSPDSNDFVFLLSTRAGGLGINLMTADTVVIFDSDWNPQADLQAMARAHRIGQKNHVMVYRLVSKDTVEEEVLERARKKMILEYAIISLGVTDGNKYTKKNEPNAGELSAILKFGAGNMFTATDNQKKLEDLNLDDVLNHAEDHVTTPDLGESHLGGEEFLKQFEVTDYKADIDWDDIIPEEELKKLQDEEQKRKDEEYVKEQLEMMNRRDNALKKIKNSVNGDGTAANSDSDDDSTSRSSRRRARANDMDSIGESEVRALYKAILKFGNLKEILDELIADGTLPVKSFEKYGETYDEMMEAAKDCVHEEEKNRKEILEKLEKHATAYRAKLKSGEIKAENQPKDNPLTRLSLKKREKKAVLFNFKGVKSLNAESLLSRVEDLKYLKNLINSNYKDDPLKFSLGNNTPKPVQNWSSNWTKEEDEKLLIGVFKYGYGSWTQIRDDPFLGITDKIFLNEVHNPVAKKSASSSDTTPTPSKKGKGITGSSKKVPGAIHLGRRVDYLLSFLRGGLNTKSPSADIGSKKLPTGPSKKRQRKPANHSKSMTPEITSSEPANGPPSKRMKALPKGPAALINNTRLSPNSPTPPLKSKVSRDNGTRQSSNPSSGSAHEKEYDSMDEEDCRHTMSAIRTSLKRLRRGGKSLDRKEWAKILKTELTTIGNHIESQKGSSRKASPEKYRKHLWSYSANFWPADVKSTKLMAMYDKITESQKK

For the compound `COCCNC(=O)[C@H]1C[C@@H]2CCN(Cc3ccoc3)C[C@H]2O1`, the Percent Effect in test [1] was -1.42%; in [2] it was 8.11%; in [3], 5.25%; in test [4], -7.78%; in the test with Trypanosoma cruzi it was -8.7%; in test [5], 7.96%. The Percent Effect was 23.2% in test [6]; 2.97% in the test filed under Homo sapiens; 0% in [7]; 7.69% in test [8]; -1.51% in [9].
For the compound `COC(=O)c1ccc(N2CCN(C(=O)c3cnn(C)c3)C(C)C2)cc1` (stereo unspecified), the Percent Effect was -5.55% in test [1]; 17.7% in test [2]; -10.6% in test [3]; 11.1% in test [4]; 6.14% in the test with Trypanosoma cruzi; -1.52% in test [5]. The Percent Effect was 11.9% in test [6]; 9.04% in the test listed under Homo sapiens; 2.46% in [7]; 13.9% in [8]; -12.4% in [9].
With `COc1ccc(COCC(O)CNC(=O)c2cccnc2)cc1` (stereo unspecified), the Percent Effect in test [1] was -2.83%; in test [2], 3.8%; in [3], 0.844%; in test [4], -5.42%; in the test on Trypanosoma cruzi it was -7.08%; in [5], -5.38%. Also, the Percent Effect in test [6] is 8.75%; in the test listed under Homo sapiens, 2.64%; in test [7] it was 1.04%; in test [8] it was 0%; in [9], -14.1%.
As for `COc1ccc(NC(=O)c2ccc(-n3ncc(C#N)c3N)cc2)cn1`, the Percent Effect in test [1] was -3.59%; in test [2], 10.1%; in test [3], 0.744%; in test [4], 15.3%; in the test with Trypanosoma cruzi, -3.68%; in test [5], -4.94%. Moreover, the Percent Effect in [6] was 0.901%; in the test listed under Homo sapiens, 8.55%; in [7] it was 4.43%; in test [8], 8.86%; in [9] it was -4.68%.
Take `COCCOCc1cccc(NC(=O)N2CCCC2c2ccncc2)c1` (stereo unspecified): the Percent Effect in [1] was -2.97%; in test [2] it was 13%; in [3] it was -3.58%; in [4], 1.28%; in the test on Trypanosoma cruzi it was -4.02%; in [5] it was 1.9%. Also, the Percent Effect is 5.09% in [6]; 16.9% in the test filed under Homo sapiens; 6.67% in test [7]; 7.06% in test [8]; -20.8% in test [9].
In the case of `CN1CCC(Oc2ccc(NC(=O)c3cccc(Cl)c3)cc2)CC1`, the Percent Effect is -5.92% in test [1]; 0% in test [2]; 6.08% in [3]; 4.72% in [4]; 3.05% in the test on Trypanosoma cruzi; 19.3% in test [5]. The Percent Effect was 10.2% in test [6]; 12.9% in the test listed under Homo sapiens; -5.38% in [7]; 1.24% in test [8]; -3.75% in test [9].
Consider `O=C(NCCn1ccc(-c2ccccn2)n1)c1ccncc1`, for which the Percent Effect in test [1] is -1.48%; in [2], 8.22%; in [3], -7.04%; in test [4], 17.5%; in the test with Trypanosoma cruzi, 6.46%; in test [5], -3.18%. In addition, the Percent Effect in test [6] was 9.94%; in the test filed under Homo sapiens it was 4.13%; in [7], 2.15%; in test [8] it was 10%; in test [9], -3.21%.
As for `Cc1ccc2c(ccn2CCC(=O)N2CCC(C(N)=O)CC2)c1`, the Percent Effect was -2.26% in test [1]; 6.67% in [2]; 6.01% in [3]; 7.91% in [4]; -0.393% with Trypanosoma cruzi; -12.2% in [5]. In addition, the Percent Effect in test [6] was 16.6%; in the test filed under Homo sapiens, -3.73%; in [7] it was 5.29%; in test [8] it was 7.69%; in [9] it was -3.32%.
For `COCCN(Cc1ccc(F)cc1Cl)C(=O)c1cccc[n+]1[O-]`, the Percent Effect in test [1] was -4.42%; in test [2], -1.39%; in test [3], 3.97%; in test [4], -0.933%; in the test on Trypanosoma cruzi, -1.65%; in test [5], 6.18%. The Percent Effect in test [6] is 12.3%; in the test listed under Homo sapiens, -7.04%; in test [7], 1.05%; in test [8] it was 7.69%; in test [9], -2.92%.
Regarding `Cn1nc(C(=O)N2CCCCC2c2nc3cc(F)ccc3[nH]2)ccc1=O` (stereo unspecified), the Percent Effect was -6.48% in test [1]; 15.3% in [2]; -16.2% in [3]; 39.4% in [4]; 10.6% with Trypanosoma cruzi; 3.97% in test [5]. In addition, the Percent Effect in [6] was 9.82%; in the test listed under Homo sapiens it was -6.87%; in test [7] it was 2.1%; in test [8], 17.9%; in test [9] it was -10.9%.
`CCCNCc1cn(C)nc1-c1cccnc1`: the Percent Effect is -2.45% in [1]; -2.7% in test [2]; 1.1% in test [3]; -2.38% in test [4]; -6.55% with Trypanosoma cruzi; 1.74% in test [5]. Besides, the Percent Effect was 11.8% in [6]; -8% in the test filed under Homo sapiens; 0% in test [7]; 1.24% in [8]; 1.57% in [9].
